Screening results deposited in PubChem by National Center for Advancing Translational Sciences (NCATS).
Shown are actives, neighbours in structure and some others; about 2.8% of the full set was active somewhere.
GLP1R ag: GLP-1 receptor (human) agonism; P43220; HEK293 GLP-1R CRE-luciferase, luminescence, 4-6 h; cells express a hypersensitive GLP-1R form; Potency, µM (doses to about 45.6 µM), for the others: at the top dose activation, hits mostly activators; 380,000 compounds, 0.007% hits; AID 624172; note: % of control where 0% means no effect
Target sequence (P43220 whole entry, looked up): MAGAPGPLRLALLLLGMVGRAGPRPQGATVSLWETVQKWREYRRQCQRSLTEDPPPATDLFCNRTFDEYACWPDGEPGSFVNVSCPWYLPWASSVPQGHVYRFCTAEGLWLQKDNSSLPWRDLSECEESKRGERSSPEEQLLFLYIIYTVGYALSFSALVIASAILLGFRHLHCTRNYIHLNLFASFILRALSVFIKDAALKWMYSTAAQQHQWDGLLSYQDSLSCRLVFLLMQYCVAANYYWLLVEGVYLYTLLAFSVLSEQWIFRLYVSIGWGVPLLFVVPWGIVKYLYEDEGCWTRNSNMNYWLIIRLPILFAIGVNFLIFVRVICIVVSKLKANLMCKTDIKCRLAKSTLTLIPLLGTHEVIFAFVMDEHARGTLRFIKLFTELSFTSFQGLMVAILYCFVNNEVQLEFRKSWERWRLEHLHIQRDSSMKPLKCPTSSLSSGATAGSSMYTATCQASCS
GLP-1R inv ag: GLP-1 receptor (human) inverse agonism; P43220; AID 624417; Potency, µM (top dose mostly 38.3 µM), for the others: at the highest dose activity change, negative = inhibition, most hits filed as inhibitors; HEK293 GLP-1R CRE-luciferase, luminescence, 24 h; GLP-1R form is constitutively active; 410,000 compounds, 1.6% hits; note: % is set by controls: 0 for no effect and ±100 for the full control effect; nearly all actives have a fitted effect of over 55% in size
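Luminescence readout: a drop in cAMP-driven luciferase signal flags inverse agonism at a constitutively active GLP-1R stably expressed in HEK293. Compound exposure lasted 24 hr at 37 deg C, 5% CO2.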
BRCA1 expr up: increases BRCA1 expression; MCF7-BRCA1-FFLuc reporter, luminescence, 48 h; response scale: scaled: vehicle 0%, 10 µM genistein 100%; Potency, µM (doses to about 46.1 µM), for inactives: at the highest dose activation, hits mostly activators; 380,000 compounds, 1.1% hits; AID 624202; note: nearly all actives have a fitted effect of over 80% in size
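48 h compound treatment of MCF7-BRCA1-FFLuc cells (phenol-red free MEM, 37 °C), then 15 min with luciferase substrate and luminescence imaging.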
HEK293 tox: cytotoxicity counter-screen for GLP-1 receptor inverse agonists; 410,000 compounds, 0.13% hits; Potency, µM (top dose mostly 38.3 µM), for inactives: top-dose activity change, negative = inhibition, actives largely listed as inhibitors; HEK293 cAMP-luciferase reporter cells, luminescence, 24 h;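 note: loss of luciferase light is scored as toxicity; % is set by controls: 0 for no effect and ±100 for the full control effect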
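To flag toxic compounds, the library was rerun on cells for 24 hr at 37 deg C and 5% CO2. Viability-linked luminescence was captured 12 min after adding luciferase detection reagent.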
Mito fusion act: mitochondrial division inhibition or fusion activation. S. cerevisiae fusion-defective mutant growth rescue, CellTiterGlo 48 h. Potency, µM (doses to about 46.1 µM), for inactives: at the highest dose growth rescue (activation), hits mostly activators. 320,000 compounds, 0.23% hits. AID 485298; note: % of control where 0% means no effect; nearly all actives have a fitted effect of over 45% in size
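Luminescent cell viability in 1536-well qHTS format served as the measure of rescued growth in ts fusion-mutant S. cerevisiae cultured on non-fermentable YPEG for 48 hours at 37C.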
Starred values were filed as active, the others as inactive; i = inactive; ? = inconclusive; nt = no result given; [ ] = another dose, or the depositor's remark. Calls come from the whole dose curve; as a rule, active = well fitted curve in the direction sought with a large enough effect; inconclusive = small, poorly fitted or top-dose-only effect, or another doubt; inactive = no such curve, though single readings can be large; an effect the other way counts as inactive or inconclusive. Potency is the fitted concentration of half-maximal effect.

SMILES | GLP1R ag | GLP-1R inv ag | BRCA1 expr up | HEK293 tox | Mito fusion act
CCN(CC)S(=O)(=O)c1cccc(C(=O)NCCc2ccccc2)c1 | 2% | 1% | 6.3µM* | 10% | nt
CC1CCCCC1NC(=O)c1ccc2c(c1)OCCO2 (configuration not stated) | -5% | -2% | 84% | -9% | 1%
CC1CCN(C(=O)COC(=O)c2ccccc2C(=O)c2ccccc2)CC1 | 1% | ? | 24% | 8% | nt
COc1ccc(OCCSc2nc(N)cc(N)n2)cc1 | 27% | 99% | 11µM* | 8% | 16%
CO[C@H]1/C=C/O[C@@]2(C)Oc3c(C)c(O)c4c(O)c(c5c(c4c3C2=O)NC2(CCN(CC(C)C)CC2)N=5)=NC(=O)/C(C)=C\C=C\[C@H](C)[C@H](O)[C@@H](C)[C@@H](O)[C@@H](C)[C@H](OC(C)=O)[C@@H]1C | 10% | -1% | -29% | -16% | nt
CC(c1ccccc1)N1C(=O)c2cccnc2C1=O (configuration not stated) | -2% | 5% | -3% | 2% | -1%
C=CCN(C(=O)COC(=O)c1cc[n+]([O-])cc1)c1nc(-c2ccccc2)cs1 | 19% | 25% | 84% | 1% | nt
O=C(CN1CCOCC1)N1N=C(c2cccs2)CC1c1cccs1 (configuration not stated) | 0% | 7% | 7% | -2% | 1%
CCN=C1NN=C(c2ccc(C)cc2)CS1 | 3% | -8% | 2.2µM* | ? | -5%
CC(C)(C)c1ccc(C2=NC(C)(C)N(CC(=O)Nc3ccc(F)c(F)c3)C2=O)cc1 | nt | 11µM* | nt | 1% | nt
CCOc1ccc(CN2C(=O)c3ccccc3C2C(=O)NCCc2ccc(OC)c(OC)c2)cc1 (configuration not stated) | nt | 8% | nt | 9% | nt
CCCN1C(=O)c2ccccc2NC1c1ccc(Cl)c(Cl)c1 (configuration not stated) | 3% | 11µM* | -29% | -12% | 4%
Cc1onc(-c2ccccc2Cl)c1C(=O)N1CCN(c2ccccc2)CC1 | -2% | 0% | -76% | 5% | 6%
CNc1ncc(C(=O)c2ccc(-c3ccccc3)cc2)s1 | 8% | -28% | 2.8µM* | -7% | 7%
Cc1onc(-c2ccccc2Cl)c1C(=O)Nc1nnc(-c2ccc(Br)cc2)s1 | -7% | 10µM* | -1% | -18% | ?
O=C1CN(C(=O)/C=C/c2ccc(Cl)cc2Cl)CCN1 | 1% | 40% | 69% | 7% | 0%
Cc1ccc(NC(=O)CCNS(=O)(=O)c2ccccc2)cc1S(=O)(=O)N1CCOCC1 | 9% | 11% | -9% | 1% | 5%
CC1CCCC(C)N1CC(O)COC1CCC(C(C)(C)C)CC1 (configuration not stated) | -4% | ? | -57% | ? | 11%
COc1cccc(C(=O)NCC(c2cccs2)N2CCc3ccccc32)c1 (configuration not stated) | 5% | ? | -32% | 8% | 16µM*
COc1ccc(N2CCN(C3CCN(S(=O)(=O)c4ccc(F)cc4)CC3)CC2)cc1 | -6% | -11% | 32% | -1% | 5%
Cc1ccccc1S(=O)Cc1ccc(C(=O)NCc2ccccc2Cl)o1 (configuration not stated) | 1% | -22% | 1% | -17% | nt
O=C(C[C@H]1C/C=C\CC[C@H](Cc2ccc(F)cc2)C(=O)OC[C@H]2CCCN2C1=O)N[C@H](CO)Cc1ccccc1 | -2% | -20% | -12% | 2% | nt
CC(c1ccccc1)N1CCC(CNC(=S)Nc2cccc(Cl)c2)C1 (configuration not stated) | 4% | 3.2µM* | -41% | ? | 0%
CCNC(=O)C1(C)CCCN(Cc2cccc3c2OCCO3)C1 (configuration not stated) | -2% | 0% | -7% | 1% | nt
Clc1ccc(CSc2nnc3ccccn23)c(Cl)c1 | 10% | 12% | 10µM* | -3% | 3%
SMILES | GLP1R ag | GLP-1R inv ag | BRCA1 expr up | HEK293 tox | Mito fusion act
CCOC(=O)CSC1=C(C#N)C(c2ccc(C)o2)CC(=O)N1 (configuration not stated) | 18% | 0.56µM* | -48% | -28% | -2%
O=C(NCc1cc(C(F)(F)F)cc(C(F)(F)F)c1)C1CC(c2ccccc2[N+](=O)[O-])=NO1 (configuration not stated) | 1% | 10µM* | -7% | 8% | 9%
C#CCN1C=CC(=O)[C@@H](OC(=O)Nc2ccc(OC)cc2)[C@H]1c1ccccc1Br | -2% | 0% | 1% | 1% | nt
OCCOCCOc1ccc(-c2nn[nH]n2)cc1 | 7% | 18% | 0% | 10% | 4%
Cc1cc(Cl)ccc1NC(=O)NC1CCN(S(=O)(=O)c2ccc(F)cc2)CC1 | -5% | 6.3µM* | -42% | ? | 0%
O=C(Nc1ccc(Oc2cccnc2)cc1)c1ccccc1F | 7% | 8% | 4µM* | 3% | -3%
O=c1c(-c2cc3ccccc3[nH]2)nc2ccccc2n1C(CCc1ccccc1)c1nc2ccccc2[nH]1 (configuration not stated) | nt | 3.2µM* | nt | i | nt
O=C(C(=O)N1CCN(c2cccc(Cl)c2)CC1)c1c[nH]c2ccccc12 | -2% | 8.9µM* | -56% | -22% | ?
Cc1nc2cc(-c3ccccc3)[nH]n2c(=O)c1C | -1% | 5% | 98% | 3% | 2%
Cc1ccc(NC(=O)C(=S)NCc2ccco2)cc1 | -4% | 30% | 7.1µM* | -8% | 0%
Fc1ccc(/C=N/Nc2nc3ccccc3[nH]2)cc1F | -3% | -17% | 84% | -17% | -6%
COc1ccc2nc(N3CCC(C)CC3)c(C#N)cc2c1 | -1% | 0% | 11µM* | 378% | 18%
Cn1nnc2cc(C(=O)Nc3ccccc3)ccc21 | 9% | -8% | 7.1µM* | 5% | 0%
COc1ccc(C2=NC(C)(C)N(CC(=O)Nc3cc(OC)cc(OC)c3)C2=O)cc1 | nt | 4% | nt | -3% | nt
Cc1[nH]c2ccccc2c1CCO | 1% | -5% | 8% | -3% | -2%
Nc1nc(Nc2ccccc2)nc2ccccc12 | -17% | ? | ? | 15% | -11%
O=C(COc1ccccc1Cl)Nc1ccc(N2CCCC2)cc1 | 14% | 48% | 11% | -21% | -2%
CN(C)CCCn1c(=O)n(Cc2ccco2)c(=O)c2c3c(sc21)CCCCC3 | 16% | 4.5µM* | -27% | -4% | -13%
O=C(CSc1nnc2ccccn12)Nc1cccc(-c2nc3ccccc3s2)c1 | -2% | 29% | 5µM* | -5% | -1%
Cc1cc(C)c2nc(N3CCC(C(=O)NCCCN4CCCCC4)CC3)sc2c1 | -20% | 3.2µM* | -72% | ? | -3%
c1ccc2nc(N3CCCC3)c(N3CCCC3)nc2c1 | 6% | 1.8µM* | -9% | -2% | 2%
OCC1(Cc2ccccc2)CCN(Cc2cnc(-c3cccc4ccccc34)nc2)CC1 | 16% | 8.9µM* | -3% | -17% | -22%
Clc1cccc(CN2CCc3c([nH]c4ccccc34)C2)c1 | -1% | ? | -28% | ? | ?
COc1ccc(N/C(=C2\CCCC2=O)C2CCCCC2)cc1 | 14% | -11% | -5% | -20% | nt
